From PubChem BioAssay
An excerpt weighted towards active compounds, which were near 3% of everything screened.
SENP7 inh = inhibitors of human SENP7 protease; Q9BQF6; recombinant SENP7, Z-RLRGG-aminoluciferin luminescence, 40 min; inhibition, % at 5 µM; actives 1.5% (n = 330,000);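 active = inhibition above about 50% at the single test dose, limit read from the data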;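 note: plate controls were DMSO with enzyme for no effect and no enzyme buffer wells for full effect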
Target sequence (Q9BQF6 706-1050 limits assumed): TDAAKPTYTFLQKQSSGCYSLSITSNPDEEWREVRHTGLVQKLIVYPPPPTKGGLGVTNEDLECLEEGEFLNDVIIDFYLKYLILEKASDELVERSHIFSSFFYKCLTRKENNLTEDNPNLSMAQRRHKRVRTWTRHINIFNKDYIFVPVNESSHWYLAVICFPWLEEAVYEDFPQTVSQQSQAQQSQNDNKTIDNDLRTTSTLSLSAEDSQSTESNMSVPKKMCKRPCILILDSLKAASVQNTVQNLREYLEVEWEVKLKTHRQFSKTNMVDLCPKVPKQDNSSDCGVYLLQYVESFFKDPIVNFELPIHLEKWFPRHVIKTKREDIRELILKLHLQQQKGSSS
SENP8 block-1 = blocks human SENP8 cleavage of Nedd8 substrate; Q96LD8; recombinant SENP8, Nedd8 substrate fluorescence; inhibition, % at 20 µM; actives 0.64% (n = 360,000); in the data active = inhibition mostly above about 40%, no sharp cut-off; inactive = mostly below about 27%
Target sequence (Q96LD8 whole entry, looked up): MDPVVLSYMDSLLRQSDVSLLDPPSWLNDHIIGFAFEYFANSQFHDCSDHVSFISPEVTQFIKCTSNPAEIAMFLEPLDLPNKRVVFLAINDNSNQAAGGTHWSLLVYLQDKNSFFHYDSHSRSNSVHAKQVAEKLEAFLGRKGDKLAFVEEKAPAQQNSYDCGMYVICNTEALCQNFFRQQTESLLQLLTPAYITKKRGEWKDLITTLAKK
PPC-1+TRAIL kill = compounds killing PPC-1 cancer cells with TRAIL present (potentiator screen, no TRAIL-free arm). PPC-1 cells + TRAIL, ATPLite viability luminescence. cell killing (% activity), % at 4 µM or 5 µM. actives 0.41% (n = 220,000). AID 1443;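 active = cell killing above 50% in the first pass at 4 µM, then a duplicate retest at 5 µM averaging 50% or more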;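 note: plate controls were cells with TRAIL plus DMSO for no effect and medium-only wells lacking cells for full effect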
SENP8 block-2 = SENP8 protease inhibition | purified SENP8, Z-RLRGG-aminoluciferin cleavage, luminescence | inhibition, % at 10 µM | actives 1.2% (n = 330,000) | AID 2540; in the data active = inhibition above about 50%
C8 TRAIL sens = caspase-8 TRAIL sensitization; NB7+C8 cells + TRAIL, ATPlite viability luminescence; inhibition (viability loss, TRAIL sensitization), % at 10 µM; actives 1% (n = 360,000); AID 624354;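 active = compounds causing at least 50% loss of cell viability in the single-dose screen, relative to plate controls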
SENP6 inh = SENP6 protease inhibition. actives 1.8% (n = 330,000). inhibition, % at 10 µM. Recombinant SENP6 catalytic domain, aminoluciferin luminescence;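 active = inhibition above about 50% at the single tested dose, limit read from the data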;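 note: plate controls were DMSO wells with enzyme for no effect and DMSO wells lacking enzyme for full effect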
An asterisk follows results filed as active.

Cc1c(NC(=O)COC(=O)c2cc(-c3ccc(-c4ccccc4)cc3)nc3ccccc23)c(=O)n(-c2ccccc2)n1C was read as SENP8 block-1 -397.8, PPC-1+TRAIL kill 81.1* and C8 TRAIL sens 87.4*.
`CCOC(=O)c1sc(NC(=O)c2ccc(OC(C)=O)cc2)nc1C` gave SENP7 inh 99.1*, SENP8 block-1 -52.9, PPC-1+TRAIL kill 49.8, SENP8 block-2 68.2*, C8 TRAIL sens 65.1* and SENP6 inh 98.0*.
`Cn1c(=O)cc2c3c(c(N4CCCCC4)ccc31)C(=O)c1ccccc1-2` gave SENP7 inh 0.1, SENP8 block-1 38.9, PPC-1+TRAIL kill 11.7, SENP8 block-2 16.2, C8 TRAIL sens 17.0 and SENP6 inh 29.2.
For COC(=O)c1cc(C)nc2c1C(=O)C(=O)C=C2N1CCOCC1 the results were SENP7 inh 93.2*, SENP8 block-1 111.0*, SENP8 block-2 98.3*, C8 TRAIL sens 92.1* and SENP6 inh 90.4*.
Screening CCC(=O)Nc1ccc2nc(C3CC3)n(Cc3ccc(C(C)(C)C)cc3)c(=O)c2c1 returned SENP7 inh 90.9*, SENP8 block-1 -16.7, PPC-1+TRAIL kill 15.7, SENP8 block-2 71.4*, C8 TRAIL sens 19.9 and SENP6 inh 86.3*.
For COc1ccc(C(=O)COC(=O)c2cc(=O)[nH]c3ccccc23)c(OC)c1 the results were SENP7 inh 11.0, SENP8 block-1 -193.7, SENP8 block-2 -14.5, C8 TRAIL sens -4.0 and SENP6 inh -14.1.
Screening Cc1cc(/C=N/Nc2ccc([N+](=O)[O-])cn2)c(C)n1-c1ccc(C(=O)O)cc1 returned SENP7 inh 1.6, SENP8 block-1 49.9*, PPC-1+TRAIL kill 17.7, SENP8 block-2 -3.5, C8 TRAIL sens 3.5 and SENP6 inh 1.9.
For O=C(c1ccccc1F)N(Cc1nc2ccccc2c(=O)[nH]1)C1CCCC1 the results were SENP7 inh -4.1, SENP8 block-1 7.0, PPC-1+TRAIL kill 5.1, SENP8 block-2 -10.0, C8 TRAIL sens -5.1 and SENP6 inh -15.8.
Cc1ccccc1/C=C1\Oc2ccccc2C1=O was read as SENP7 inh 51.1*, SENP8 block-1 -26.8, SENP8 block-2 62.9*, C8 TRAIL sens 34.4 and SENP6 inh 78.5*.
`CC(C)c1ccc(NC(=O)c2ccc(NS(C)(=O)=O)cc2)cc1` gave SENP7 inh -4.2, SENP8 block-1 14.0, PPC-1+TRAIL kill 19.8, SENP8 block-2 -7.3, C8 TRAIL sens 21.7 and SENP6 inh -9.8.
For COc1cccc2c1C(=N)c1c(O)c3c(c(O)c1C2=O)CC(O)(C(C)=O)CC3OC1CC(N)C(O)C(C)O1 (centres undefined) the results were SENP8 block-1 37.6 and C8 TRAIL sens 49.7.
For CCN1CCN(CCNC(=O)c2ccc3c(c2)N(Cc2ccc(F)cc2)C(=O)/C(=C/c2ccccc2)S3)CC1 the results were SENP7 inh 2.5, SENP8 block-1 -53.7, PPC-1+TRAIL kill 27.1, SENP8 block-2 -7.7, C8 TRAIL sens 56.6* and SENP6 inh -13.1.
For COc1ccc(C(=O)/C=C2\C(=O)Nc3ccc(Br)cc32)cc1 the results were SENP8 block-1 1.3 and C8 TRAIL sens 59.5*.
For COc1ccccc1N(Cc1ccccc1)S(=O)(=O)c1cccc(C(=O)Nc2ncccc2C)c1 the results were SENP7 inh 4.0, SENP8 block-1 9.6, SENP8 block-2 1.4, C8 TRAIL sens 12.1 and SENP6 inh -8.5.
`O=c1c2ccccc2c(C=NCc2ccccn2)c(O)n1-c1ccccc1Cl` gave SENP7 inh 9.4, SENP8 block-1 3.8, PPC-1+TRAIL kill -14.9, SENP8 block-2 -5.1, C8 TRAIL sens -6.2 and SENP6 inh 7.3.
N#Cc1ccsc1NC(=O)CCN1CCN(C(c2ccccc2)c2ccccc2)CC1 was read as SENP7 inh 0.4, SENP8 block-1 13.2, SENP8 block-2 -2.3, C8 TRAIL sens -10.1 and SENP6 inh -10.8.
For COc1cccc2c1C(=O)c1c(O)c3c(c(O)c1C2=O)C[C@](O)(C(C)=O)C[C@H]3O[C@@H]1C[C@@H](N)[C@@H](O)[C@@H](C)O1 the results were SENP7 inh 9.6, SENP8 block-1 40.9*, SENP8 block-2 11.4, C8 TRAIL sens 62.3* and SENP6 inh 13.3.
`CC(=O)NC(c1ccc(F)c(F)c1)c1nc(-c2ccccc2C)cs1` (centres undefined) gave SENP8 block-1 -1.2 and C8 TRAIL sens -6.2.
CC(NC(=O)c1ccc2ccccc2n1)c1ccc(Br)cc1 (centres undefined) was read as SENP7 inh 1.4, SENP8 block-1 2.5, SENP8 block-2 0.4, C8 TRAIL sens -3.8 and SENP6 inh -8.5.
Screening Cc1ccc(NC2=C(NC(=O)c3ccccc3)C(=O)c3ccccc3C2=O)cc1Cl returned SENP7 inh 5.5, SENP8 block-1 62.1*, PPC-1+TRAIL kill 26.9, SENP8 block-2 15.5, C8 TRAIL sens 12.9 and SENP6 inh 35.1.
Screening CCOc1cc(C2Nc3cccc4cccc(c34)N2)ccc1O returned SENP7 inh 2.5, SENP8 block-1 58.9*, PPC-1+TRAIL kill -7.8, SENP8 block-2 1.7, C8 TRAIL sens -0.6 and SENP6 inh 31.3.
For CN1C(=O)/C(=C/c2ccc(-c3ccccc3[N+](=O)[O-])o2)SC1=Nc1ccc(Cl)c(C(=O)O)c1 the results were SENP8 block-1 41.7*, PPC-1+TRAIL kill 15.1 and C8 TRAIL sens 14.1.
Screening Cn1cc([N+](=O)[O-])c(C(=O)Nc2ccc(C3CCCCC3)cc2)n1 returned SENP7 inh -2.6, SENP8 block-1 12.6, PPC-1+TRAIL kill 46.0, SENP8 block-2 6.8, C8 TRAIL sens 60.9* and SENP6 inh 20.8.
Screening CCCCC(=O)c1ccc(O)cc1 returned SENP7 inh -2.1, SENP8 block-1 15.9, PPC-1+TRAIL kill -7.4, SENP8 block-2 -12.5, C8 TRAIL sens -0.9 and SENP6 inh -16.5.
Screening O=C1/C(=C\c2cccc(O)c2O)SC(=S)N1Cc1ccccc1 returned SENP7 inh 0.8, SENP8 block-1 37.4, SENP8 block-2 13.7, C8 TRAIL sens 52.2* and SENP6 inh 6.4.
CC(C)OC(=O)Nc1ccc2c(c1)N(C(=O)CCN1CCOCC1)c1ccccc1CC2 was read as SENP7 inh -8.6, SENP8 block-1 -5.9, SENP8 block-2 -1.6, C8 TRAIL sens 8.8 and SENP6 inh -6.4.
Screening O=C(COC(=O)c1cc[n+]([O-])cc1)NCc1ccccc1Cl returned SENP7 inh -3.6, SENP8 block-1 0.9, PPC-1+TRAIL kill 7.5, SENP8 block-2 -4.9, C8 TRAIL sens -3.4 and SENP6 inh -7.9.
CC(C)OC(=O)c1cc2ccccc2[nH]1 was read as SENP7 inh 1.4, SENP8 block-1 0.4, PPC-1+TRAIL kill 15.7, SENP8 block-2 -5.5, C8 TRAIL sens -10.6 and SENP6 inh -6.2.
For COc1ccc(NC(=O)/C(Cl)=C(/Cl)S(=O)Cc2ccccc2)cn1 (centres undefined) the results were SENP7 inh -6.1, SENP8 block-1 17.9, PPC-1+TRAIL kill 1.8, SENP8 block-2 -12.2, C8 TRAIL sens 96.2* and SENP6 inh -16.7.
For COCC(=O)N1C[C@H](C)[C@H](OC)CN(C)C(=O)c2cc(NC(=O)Nc3cccc(F)c3)ccc2OC[C@@H]1C the results were SENP8 block-1 17.3 and C8 TRAIL sens 4.3.
